Assay [1] concerns the target Ferritin light chain (Equus caballus) (UniProt P02791). Put plainly: qHTS Validation Assay for Identification of Novel General Anesthetics (AID 2323). Further: series mostly up to about 77 µM. The method in brief: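 10 uM horse-spleen apoferritin + 1-AMA (50% saturated, PBS); cpd pin-transferred, 10 min RT. Ex 380/Em 535 nm endpoint. Activity normalized between free 1-AMA and 1-AMA/apoferritin; 4-parameter Hill fit of concentration-response.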
In general terms: qHTS replaces the single test concentration by a dilution series.

Assay [2] is described as follows: Cytometric Cell-Based qHTS for Inhibitors of the mTORC1 Signaling Pathway in MEF (Tsc2-/-, p53-/-) Cells (AID 2660).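 Further: Tsc2 and p53 null MEFs carrying empty vector with compound for 24 h; percent of cells above a phospho-rpS6 to PI ratio cutoff in each well; series mostly up to about 38 µM.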 The method in brief:
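Readout: Alexa-488 phospho-rpS6 (Ser235/236) intensity divided by PI intensity, thresholded against 7.5 nM rapamycin wells and reported as % positive cells. PI cell count served as the viability measure. Compound exposure was 24 hrs at 37 degree Celsius.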

A short description of assay [3]: High Content Imaging Cell-Based qHTS for Inhibitors of the mTORC1 Signaling Pathway in MEF Cells (AID 2667).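 Further: Tsc2-/- p53-/- MEFs stably re-expressing wild-type Tsc2 exposed 24 h; series mostly up to about 38 µM.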 Put shortly:
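Tsc2-/-, p53-/- MEFs stably re-expressing WT Tsc2, grown in DMEM + 10% FBS, were treated with compounds for 24 hrs at 37 degree Celsius, fixed, and stained with Alexa-488 phospho-rpS6 Ser235/236 antibody plus Hoechst; results given as % positive cells.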

The nature of assay [4]: Validation screen for small molecules that induce DNA re-replication in MCF 10A normal breast cells (AID 463097). Further: nearly all actives have a fitted effect of over 60% in size. Further: potency means the concentration at half of the fitted maximal effect. The method in brief:
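250 MCF 10A cells/well; compound pin-transferred; 48 hr, 37 C, 5% CO2; Hoechst 40 min; imaged 405/500-530 nm. Hits = more high-intensity nuclei.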

Assay [5] deals with Ubiquitin carboxyl-terminal hydrolase 2 (Homo sapiens) (UniProt O75604). Put plainly: qHTS Validation Assay for Inhibitors of Ubiquitin-specific Protease USP2a Using CHOP2 as the Reporter (AID 463106). The method in brief: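 Readout was coupled fluorescence (Ex 485/Em 531 nm), read 60 min after adding 25 nM final Ub-CHOP2 and 25 nM reporter substrate. Beforehand, 10 nM final USP2 core had 30 min at RT with compound in pH 8.0 buffer. Curves were fitted after normalization to NEM and flagged for artifacts using time-zero reads.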

Assay [6] concerns the target DNA polymerase III PolC-type (Bacillus subtilis (strain 168)) (UniProt P13267). Put plainly: qHTS Validation Assay for the Inhibitors of DNA Replication in Gram-Positive Bacteria (AID 485295).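 Further: reconstituted holoenzyme with PolC plus beta clamp SSB and primase; PicoGreen fluorescence of double-stranded DNA made on primed circular M13 template; series mostly up to about 57 µM.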 The method in brief:
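PicoGreen fluorescence (ex 480–485/em 535–540 nm) reports dsDNA synthesized on ssM13Gori template with dNTPs/NTPs. Enzyme: holoenzyme rebuilt from purified PolC, beta subunit, SSB and primase. Compound preincubated before substrate addition; RT throughout.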

Assay [7] deals with Tumor susceptibility gene 101 protein (Homo sapiens) (UniProt Q99816). The assay is described as follows: qHTS Validation Assay for Iinhibitors of HIV-1 Budding by Blocking the Interaction of PTAP/TSG101 (AID 485342; calls by dose curve). The method in brief: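 FP read-out: FITC-PTAP peptide, 50 nM final, binding Tsg101 binding domain, 10 uM final; 20 min r.t.; 10 mM HEPES pH 7.5, 0.15 M NaCl, 0.01% Tween 20, 3 mM EDTA, 0.1 mM TCEP.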

Assay [8] concerns the target Beta-2 adrenergic receptor (Homo sapiens) (UniProt P07550). Put plainly: qHTS validation assay of beta-arrestin-biased ligands of beta2-adrenergic receptor (AID 485366). The method in brief: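 Agonist activity is measured as luciferase luminescence downstream of beta-arrestin recruitment to recombinant beta2-AR in Tango cells. Exposure lasts 18 hr at 37 degrees C, and curves are categorized by r2, response size and activity.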

For assay [9], the target named is RecQ-like DNA helicase BLM (Homo sapiens) (UniProt P54132). The assay is described as follows: qHTS Validation Assay for Inhibitors of Bloom's syndrome helicase (BLM) (AID 2364). Put shortly: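 Forked 20-bp duplex substrate (200 nM, TAMRA/BHQ-2) plus 2 mM ATP added after 15 min compound preincubation with 50 nM enzyme, pH 8.0, poly(dI-dC) 2.5 ug/ml. Strand separation followed by fluorescence (525/598 nm) over 2 h, normalized to enzyme-free and DMSO controls.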

The nature of assay [10]: qHTS Validation Assay to Find Inhibitors of Chronic Active B-Cell Receptor Signaling (AID 485345; active means well fitted curve in the direction sought with a large enough effect in the main read-out, with a control signal flat, not every such curve was filed as active). The method in brief:
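Read-out: ratio of filter-corrected green (IkappaBalpha fusion) to red (native) luciferase signal in doxycycline-induced TMD8 cells after 4 h at 37C. Titration spanned 46 uM–3 nM; Data were normalised to basal cells and 10 uM MG-132 wells.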

Each structure is given as a SMILES string. Records with an inconclusive call do not appear. The source made the active and inactive calls. Unless noted, the call rests on the fitted dose curve; in most records, active means well fitted curve in the direction sought with a large enough effect; inconclusive means small, poorly fitted or top-dose-only effect, or another doubt; inactive means no such curve, though single readings can be large; an effect the other way counts as inactive or inconclusive.

Sequence of RecQ-like DNA helicase BLM (Homo sapiens) (P54132 whole entry, looked up): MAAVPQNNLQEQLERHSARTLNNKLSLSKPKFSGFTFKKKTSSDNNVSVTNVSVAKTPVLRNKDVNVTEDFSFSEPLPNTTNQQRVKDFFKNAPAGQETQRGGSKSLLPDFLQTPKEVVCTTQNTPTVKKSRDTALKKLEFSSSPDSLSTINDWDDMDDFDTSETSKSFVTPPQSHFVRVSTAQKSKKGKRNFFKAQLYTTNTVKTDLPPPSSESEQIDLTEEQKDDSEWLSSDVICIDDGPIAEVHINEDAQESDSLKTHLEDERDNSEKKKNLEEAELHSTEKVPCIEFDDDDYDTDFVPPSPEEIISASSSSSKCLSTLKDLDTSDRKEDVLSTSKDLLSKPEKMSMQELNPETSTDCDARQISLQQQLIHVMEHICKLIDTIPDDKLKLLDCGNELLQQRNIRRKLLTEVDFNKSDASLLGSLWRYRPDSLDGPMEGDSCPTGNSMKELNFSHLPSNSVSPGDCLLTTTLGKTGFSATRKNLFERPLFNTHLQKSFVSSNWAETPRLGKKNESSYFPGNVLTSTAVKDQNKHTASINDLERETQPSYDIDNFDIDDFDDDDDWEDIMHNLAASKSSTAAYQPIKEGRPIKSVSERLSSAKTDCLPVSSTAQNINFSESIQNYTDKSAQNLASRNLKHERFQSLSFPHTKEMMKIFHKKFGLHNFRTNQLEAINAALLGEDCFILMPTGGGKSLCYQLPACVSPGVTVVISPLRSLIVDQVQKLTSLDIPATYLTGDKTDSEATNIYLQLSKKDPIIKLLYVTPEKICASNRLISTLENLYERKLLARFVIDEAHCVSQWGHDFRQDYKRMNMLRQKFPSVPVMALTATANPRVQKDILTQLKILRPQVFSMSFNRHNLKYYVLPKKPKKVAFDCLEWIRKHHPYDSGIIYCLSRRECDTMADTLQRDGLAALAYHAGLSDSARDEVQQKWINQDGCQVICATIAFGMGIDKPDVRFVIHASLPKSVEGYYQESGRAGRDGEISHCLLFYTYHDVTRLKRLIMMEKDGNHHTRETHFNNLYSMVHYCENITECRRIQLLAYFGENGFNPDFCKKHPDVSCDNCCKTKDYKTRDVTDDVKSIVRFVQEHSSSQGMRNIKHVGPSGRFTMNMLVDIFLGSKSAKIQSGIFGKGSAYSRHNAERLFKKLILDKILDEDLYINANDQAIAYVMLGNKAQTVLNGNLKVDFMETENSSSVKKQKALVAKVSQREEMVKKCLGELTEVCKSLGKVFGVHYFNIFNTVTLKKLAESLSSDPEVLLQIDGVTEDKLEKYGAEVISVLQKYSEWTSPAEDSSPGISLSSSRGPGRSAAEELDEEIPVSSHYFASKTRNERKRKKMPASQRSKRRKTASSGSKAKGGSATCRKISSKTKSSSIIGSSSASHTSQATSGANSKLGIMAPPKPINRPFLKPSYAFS
Sequence of Tumor susceptibility gene 101 protein (Homo sapiens) (Q99816 whole entry, looked up, the tested form may be a part): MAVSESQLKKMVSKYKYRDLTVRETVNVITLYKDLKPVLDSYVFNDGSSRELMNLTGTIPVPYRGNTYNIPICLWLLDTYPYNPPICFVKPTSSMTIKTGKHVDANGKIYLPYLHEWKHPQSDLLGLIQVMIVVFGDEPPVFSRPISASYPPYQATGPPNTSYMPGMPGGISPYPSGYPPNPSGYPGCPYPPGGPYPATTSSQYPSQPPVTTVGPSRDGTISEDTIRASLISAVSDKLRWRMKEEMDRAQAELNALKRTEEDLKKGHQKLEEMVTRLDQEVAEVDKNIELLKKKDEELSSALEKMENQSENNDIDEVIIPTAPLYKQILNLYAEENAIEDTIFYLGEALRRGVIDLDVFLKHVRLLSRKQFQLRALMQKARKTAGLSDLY
Sequence of Ferritin light chain (Equus caballus) (P02791 2-175 limits assumed): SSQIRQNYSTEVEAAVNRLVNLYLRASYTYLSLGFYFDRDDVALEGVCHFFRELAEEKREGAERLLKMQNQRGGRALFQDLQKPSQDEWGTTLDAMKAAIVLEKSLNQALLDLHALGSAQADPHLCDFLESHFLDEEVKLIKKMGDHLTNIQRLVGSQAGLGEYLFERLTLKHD
Sequence of DNA polymerase III PolC-type (Bacillus subtilis (strain 168)) (P13267 whole entry, looked up): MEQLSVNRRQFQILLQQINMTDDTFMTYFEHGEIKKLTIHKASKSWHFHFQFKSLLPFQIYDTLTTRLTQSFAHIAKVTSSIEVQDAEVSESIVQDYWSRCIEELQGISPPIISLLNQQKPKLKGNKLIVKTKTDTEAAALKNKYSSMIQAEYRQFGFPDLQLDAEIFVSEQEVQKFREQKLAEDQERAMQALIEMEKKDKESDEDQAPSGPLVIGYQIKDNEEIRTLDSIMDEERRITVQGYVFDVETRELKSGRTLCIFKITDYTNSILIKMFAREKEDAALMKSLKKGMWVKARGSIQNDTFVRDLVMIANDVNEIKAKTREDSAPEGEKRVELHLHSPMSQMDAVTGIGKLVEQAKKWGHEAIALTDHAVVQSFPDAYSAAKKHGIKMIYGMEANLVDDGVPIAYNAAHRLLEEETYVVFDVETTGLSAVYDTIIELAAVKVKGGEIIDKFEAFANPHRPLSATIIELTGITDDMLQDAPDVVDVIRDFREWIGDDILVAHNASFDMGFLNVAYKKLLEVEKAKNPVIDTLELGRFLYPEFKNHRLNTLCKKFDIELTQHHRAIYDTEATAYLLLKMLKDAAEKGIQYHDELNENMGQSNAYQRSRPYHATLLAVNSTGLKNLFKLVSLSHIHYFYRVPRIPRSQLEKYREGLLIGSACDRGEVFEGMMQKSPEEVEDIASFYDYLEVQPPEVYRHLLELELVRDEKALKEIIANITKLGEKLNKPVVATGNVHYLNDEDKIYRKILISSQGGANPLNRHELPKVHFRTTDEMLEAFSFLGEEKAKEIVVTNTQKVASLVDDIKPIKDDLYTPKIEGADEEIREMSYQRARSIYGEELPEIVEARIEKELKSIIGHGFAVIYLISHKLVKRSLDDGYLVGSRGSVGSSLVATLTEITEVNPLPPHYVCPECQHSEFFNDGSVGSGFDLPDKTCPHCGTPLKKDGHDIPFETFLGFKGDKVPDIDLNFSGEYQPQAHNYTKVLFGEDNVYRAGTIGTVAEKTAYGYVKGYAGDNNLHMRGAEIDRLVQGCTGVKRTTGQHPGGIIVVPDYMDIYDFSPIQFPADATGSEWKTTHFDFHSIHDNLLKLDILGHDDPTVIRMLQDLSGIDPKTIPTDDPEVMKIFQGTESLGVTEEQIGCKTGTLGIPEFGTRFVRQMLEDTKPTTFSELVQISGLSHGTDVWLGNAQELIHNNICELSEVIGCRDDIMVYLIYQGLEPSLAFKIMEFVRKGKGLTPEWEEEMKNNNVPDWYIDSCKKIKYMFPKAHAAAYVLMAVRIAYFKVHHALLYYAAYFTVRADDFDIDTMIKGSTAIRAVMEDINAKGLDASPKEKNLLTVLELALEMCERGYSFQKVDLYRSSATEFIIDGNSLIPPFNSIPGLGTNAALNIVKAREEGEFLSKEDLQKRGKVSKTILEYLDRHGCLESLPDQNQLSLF
Sequence of Ubiquitin carboxyl-terminal hydrolase 2 (Homo sapiens) (O75604 whole entry, looked up): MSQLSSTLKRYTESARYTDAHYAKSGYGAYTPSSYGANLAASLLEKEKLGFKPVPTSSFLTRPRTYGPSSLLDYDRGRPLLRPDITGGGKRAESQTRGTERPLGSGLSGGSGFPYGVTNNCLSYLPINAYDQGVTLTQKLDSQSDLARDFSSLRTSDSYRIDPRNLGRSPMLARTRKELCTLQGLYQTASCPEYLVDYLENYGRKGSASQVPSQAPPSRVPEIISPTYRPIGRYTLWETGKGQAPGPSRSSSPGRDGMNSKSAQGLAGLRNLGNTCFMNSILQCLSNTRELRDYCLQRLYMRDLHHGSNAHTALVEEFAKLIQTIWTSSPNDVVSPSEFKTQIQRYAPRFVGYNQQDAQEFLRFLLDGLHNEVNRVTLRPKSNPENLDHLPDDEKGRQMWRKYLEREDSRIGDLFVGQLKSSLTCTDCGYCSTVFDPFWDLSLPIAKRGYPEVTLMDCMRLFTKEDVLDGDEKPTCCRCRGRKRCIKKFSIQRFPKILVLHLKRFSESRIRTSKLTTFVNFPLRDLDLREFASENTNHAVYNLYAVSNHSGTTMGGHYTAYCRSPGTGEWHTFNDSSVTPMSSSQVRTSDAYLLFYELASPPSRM
Sequence of Beta-2 adrenergic receptor (Homo sapiens) (P07550 whole entry, looked up): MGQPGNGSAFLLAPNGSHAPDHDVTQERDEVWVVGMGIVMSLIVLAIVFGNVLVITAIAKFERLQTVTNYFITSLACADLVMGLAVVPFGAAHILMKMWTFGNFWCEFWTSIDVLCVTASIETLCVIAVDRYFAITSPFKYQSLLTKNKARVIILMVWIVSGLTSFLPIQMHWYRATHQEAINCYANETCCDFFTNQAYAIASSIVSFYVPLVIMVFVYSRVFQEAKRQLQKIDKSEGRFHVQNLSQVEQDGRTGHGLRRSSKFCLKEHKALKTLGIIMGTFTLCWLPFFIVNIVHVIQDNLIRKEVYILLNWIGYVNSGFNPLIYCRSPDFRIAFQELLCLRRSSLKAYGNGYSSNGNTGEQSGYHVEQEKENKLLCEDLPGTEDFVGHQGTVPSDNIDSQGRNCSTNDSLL

In the case of `OCc1ccc(-c2nn(Cc3ccccc3)c3ccccc23)o1`, the result in assay [1], in [2], in assay [3], in assay [5], in [6] and in [7] was inactive. Further, the call in assay [8] was inactive. For the same compound, the Potency in assay [4] is 12.6 µM (active).

With `CC1CC2C3CCC4=CC(=O)C=C[C@]4(C)[C@@]3(F)[C@@H](O)C[C@]2(C)[C@@]1(O)C(=O)CO` (stereo partly specified), the compound was classed as inactive in assay [2], in assay [3], in assay [5], in assay [6], in assay [7] and in assay [8].

For the compound `O=C(O)C1CCCN(CCC=C(c2ccccc2)c2ccccc2)C1` (stereo unspecified), the outcome in assay [1], in [9], in assay [2], in assay [3], in [5] and in assay [6] was inactive. Further, the compound was classed as inactive in assay [7], in assay [10] and in [8]. The Potency entry in assay [4] is “inactive”.

Consider `N[C@@H](Cc1ccc(O)c(O)c1)C(=O)O`, for which the call in [2], in assay [3], in assay [6], in [7], in assay [10] and in assay [8] was inactive.

Take `Nc1nc(N)c2nc(CNc3ccc(C(=O)NC(CCC(=O)O)C(=O)O)cc3)cnc2n1` (stereo unspecified): the compound was called inactive in assay [2], in assay [3], in [5], in assay [6], in assay [7] and in assay [10]. For the same compound, in [8], the result was inactive. Further, the Potency entry in assay [4] was “inactive”.

On to `CC1=C(C(=O)O)N2C(=O)[C@@H](NC(=O)C(N)c3ccccc3)[C@H]2SC1` (stereo partly specified), for which the compound was classed as inactive in assay [1], in assay [3], in assay [5], in assay [6], in assay [7] and in assay [10]. In addition, the compound was called inactive in assay [8]. Further, in assay [4], the Potency entry is “inactive”.

As to `CC(C)(C)NC(=O)[C@H]1CC[C@H]2[C@@H]3CC[C@H]4NC(=O)C=C[C@]4(C)[C@H]3CC[C@]12C`, the compound was called inactive in [1]. In addition, the Potency entry in assay [4] was “inactive”.

In the case of `Cc1ccc(S(=O)(=O)N[C@@H](Cc2ccccc2)C(=O)CCl)cc1`, the compound was classed as inactive in assay [1], in [5], in [6], in assay [7] and in [8].

For `NC(=O)c1cccc(N)c1`, the compound was classed as inactive in [1], in [9], in assay [2], in assay [3], in assay [5] and in [6]. Also, the compound was called inactive in assay [7], in [10] and in assay [8]. The Potency result in assay [4] was “inactive”.

Take `CCN(CC)CC#CCOC(=O)C(O)(c1ccccc1)C1CCCCC1` (stereo unspecified): the outcome in assay [9], in assay [2], in assay [3], in [5], in assay [6] and in assay [7] was inactive. Besides, the outcome in assay [10] and in assay [8] was inactive. Moreover, in assay [4], the Potency entry is “inactive”.

Take `COc1cc2nc(N3CCCN(C)CC3)nc(NC3CCN(Cc4ccccc4)CC3)c2cc1OC`: the result in assay [5], in [6], in assay [7] and in [8] was inactive.

With `CC(=O)[C@H]1CC[C@H]2[C@@H]3CCC4=CC(=O)CC[C@]4(C)[C@H]3CC[C@]12C`, the result in assay [9], in assay [2], in [3], in assay [5], in assay [6] and in [7] was inactive. The result in assay [8] was inactive. Further, in assay [4], the Potency entry is “inactive”.

As for `CC(C)NCC(O)c1ccc(NS(C)(=O)=O)cc1` (stereo unspecified), the compound was called inactive in assay [1], in assay [2], in assay [3], in assay [5], in assay [6] and in assay [7]. Also, in assay [10], the call was inactive. Also, in assay [4], the Potency entry was “inactive”.

In the case of `CCN(CC)CCn1c(=O)c(Cc2ccc(OC)cc2)nc2ccccc21`, the call in [2], in assay [3], in assay [5], in assay [6], in assay [7] and in assay [8] was inactive.

Regarding `CCCCS(=N)(=O)CCC(N)C(=O)O` (stereo unspecified), the compound was classed as inactive in [1], in [9], in [2], in assay [3], in [5] and in [6]. Moreover, the compound was called inactive in assay [7], in assay [10] and in assay [8]. The Potency result in assay [4] was “inactive”.

Regarding `COc1cc2ncnc(Nc3cccc(Cl)c3)c2cc1OC`, the compound was classed as inactive in [1], in assay [2], in assay [3], in assay [5], in assay [6] and in [7]. In assay [8], the result was inactive.

For the compound `CCN1CCCC1CNC(=O)c1cc(S(N)(=O)=O)ccc1OC` (stereo unspecified), the compound was classed as inactive in assay [1], in [2], in assay [3], in assay [5], in assay [6] and in assay [7]. Further, the result in [10] and in [8] was inactive. Moreover, the Potency entry in assay [4] is “inactive”.

For `NC(=O)c1ccc2[nH]ccc2c1`, the compound was called inactive in [2], in assay [3], in assay [5], in assay [6], in assay [7] and in [10]. In assay [8], the call was inactive.

Source of the values: PubChem BioAssay (NCATS).
